Among the data in PubChem BioAssay are z-score and composite z-score values, retold here.

Assay [1] can be described thus: compound effects on lung adenocarcinoma cell viability – A549, calcein-AM fluorescence, 48 h, basal, profiling panel (AID 1162). Also: test concentration not given here. Conditions: higher = more signal.
Assay [2] in a line: compound effects on differentiated 3T3-L1 adipocyte viability – cell-based, 3T3-L1 adipocytes, calcein-AM fluorescence, 48 h, basal, profiling panel (AID 1163). Also: test concentration not given here. Conditions: 3T3-L1 adipocytes viability, higher = more signal.
The nature of assay [3]: compound effects on hepatocellular carcinoma cell viability – HepG2, calcein-AM fluorescence, 48 h, basal, profiling panel (AID 1164). Also: test concentration not given here. Conditions: higher = more signal.
Assay [4] is described as follows: compound effects on multiple myeloma cell viability – MM1S, calcein-AM fluorescence, 48 h, basal, profiling panel (AID 1165). Also: test concentration not given here. Conditions: higher = more signal.
Assay [5] is described as follows: calcein-AM signal in unstimulated myeloma cells – cell-based, calcein-AM fluorescence, 48 h, PK04 Diversity Set, profiling panel (AID 1166).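 Also: cells grown under basal conditions without added stimulus; test concentration not given here.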 The following applies: RPMI8226 myeloma viability, higher = more signal.
A short description of assay [6]: JC-1 mitochondrial signal, unstimulated HepG2 cells – cell-based, JC-1 fluorescence, 24 h, 100 nL compound, profiling panel (AID 1167). Also: test concentration not given here. Conditions: HepG2 mitochondrial potential, higher = more signal.
Assay [7] can be described thus: JC-1 mitochondrial signal, unstimulated adipocytes – cell-based, JC-1 fluorescence, 3T3-L1 adipocytes, 24 h, 100 nL compound, profiling panel (AID 1168). Also: test concentration not given here. The following applies: JC-1 mitochondrial fluorescence, higher = more signal, called active from +8 up or from −8 down.
Assay [8] can be described thus: JC-1 mitochondrial signal, unstimulated myeloma cells – cell-based, JC-1 fluorescence, RPMI8226, 24 h, 100 nL compound, profiling panel (AID 1169). Also: test concentration not given here. Conditions: JC-1 mitochondrial potential fluorescence, higher = more signal.
Assay [9] is described as follows: JC-1 mitochondrial signal, unstimulated MM1S myeloma – cell-based, JC-1 fluorescence, 24 h, 100 nL compound, profiling panel (AID 1170). Also: test concentration not given here. Conditions: MM1S mitochondrial potential, higher = more signal.
A short description of assay [10]: resazurin metabolic signal in A549 cells – cell-based, resazurin fluorescence, 24 h, PK04 Diversity Set, profiling panel (AID 1171). Also: test concentration not given here. Conditions: A549 viability, higher = more signal, called active from +8 up or from −8 down.
Assay [11] is described as follows: resazurin metabolic signal in HepG2 cells – cell-based, resazurin fluorescence, 24 h, PK04 Diversity Set, profiling panel (AID 1172). Also: test concentration not given here. Conditions: HepG2 viability, higher = more signal.
Assay [12] is described as follows: budding yeast growth changes without added modifier – OD600, strain BY4716, 24 h, basal condition, primary screen (AID 1173). The following applies: S. cerevisiae BY4716 growth, OD600, 24 h; higher = more signal, called active from +8 up or from −8 down.
The nature of assay [13]: viability profiling in MM1S myeloma cells – cell-based, resazurin fluorescence, basal, 24 h, PK04 Diversity Set, profiling panel (AID 1174). Also: test concentration not given here. The following applies: higher = more signal, called active from +8 up or from −8 down. (In general: Resazurin is reduced to fluorescent resorufin, in cell work by metabolically active cells.)
Assay [14] concerns the target Dihydroorotate dehydrogenase (quinone), mitochondrial (Plasmodium falciparum (isolate 3D7)) (UniProt Q08210). Briefly: inhibition of P. falciparum DHODH – biochemical, C-terminal His tag, absorbance 600 nm, primary screen (AID 1175).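 Also: recombinant parasite enzyme with a five histidine tag at its C terminus; test concentration not given here.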 The following applies: PfDHODH enzyme, DCIP absorbance 600 nm; higher = more signal, called active from +8 up or from −8 down.
The nature of assay [15]: inhibition of PAO1 biofilm formation – strain PAO1, LB-PBS medium, absorbance 600 nm, primary screen (AID 1176). Also: test concentration not given here. The following applies: P. aeruginosa PAO1 growth/biofilm, A600, 12 h; higher = more signal.
Assay [16] can be described thus: growth modulation of vineyard yeast isolate – strain RM11-1a, OD600, basal, 24 h, primary screen (AID 1177).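 Also: cultures grown under basal conditions with no added stressor; test concentration not given here.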 The following applies: S. cerevisiae RM11-1a growth, OD600, 24 h; higher = more signal, called active from +8 up or from −8 down.
The nature of assay [17]: growth of efflux-deficient E. coli DRC39 – strain DRC39, OD650, 24 h, E. coli filamentation inducers, primary screen (AID 1178).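 Also: growth measured as culture turbidity by optical density at 650 nm; test concentration not given here.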 The following applies: E. coli DRC39 acrAB, higher = more signal, called active from +8 up or from −8 down.
A short description of assay [18]: growth of efflux-deficient E. coli DRC39 – strain DRC39, OD650, 48 h, E. coli filamentation inducers, primary screen (AID 1179).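 Also: screen aims at cell division blockers that make cells filament.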 The following applies: E. coli DRC39 delta-acrAB growth, higher = more signal, called active from +8 up or from −8 down.
Assay [19] in a line: viability profiling in RPMI8226 myeloma cells – cell-based, resazurin fluorescence, basal, 24 h, PK04 Diversity Set, profiling panel (AID 1180).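 Also: RPMI8826 multiple myeloma cell line at 5000 cells per well; test concentration not given here.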 The following applies: higher = more signal.
Assay [20] addresses E3 ubiquitin-protein ligase XIAP (Homo sapiens) (UniProt P98170). The experiment in a line: small molecules binding XIAP protein – biophysical, small-molecule microarray, fluorescence 635 nm, primary screen (AID 1181).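 Also: score merges 667 nm emission and signal to noise over triplicate slides.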 The following applies: higher = more signal.

Active and inactive are the calls of the source. Unless noted, no rule for the calls is given here.

Chain of E3 ubiquitin-protein ligase XIAP (Homo sapiens) (P98170 whole entry, looked up): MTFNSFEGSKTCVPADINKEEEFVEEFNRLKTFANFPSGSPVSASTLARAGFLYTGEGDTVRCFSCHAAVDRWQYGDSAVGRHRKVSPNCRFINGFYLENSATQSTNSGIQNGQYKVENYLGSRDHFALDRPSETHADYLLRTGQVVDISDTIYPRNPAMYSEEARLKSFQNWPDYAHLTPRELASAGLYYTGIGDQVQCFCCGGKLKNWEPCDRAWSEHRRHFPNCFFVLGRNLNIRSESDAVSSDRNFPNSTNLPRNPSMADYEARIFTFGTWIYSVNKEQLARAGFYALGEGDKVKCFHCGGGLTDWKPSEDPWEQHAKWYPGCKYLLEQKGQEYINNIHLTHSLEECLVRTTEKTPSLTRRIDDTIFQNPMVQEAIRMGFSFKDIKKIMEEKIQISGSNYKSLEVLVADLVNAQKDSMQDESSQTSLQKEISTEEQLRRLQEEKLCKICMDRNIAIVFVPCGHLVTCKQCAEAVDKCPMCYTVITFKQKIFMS
Chain of Dihydroorotate dehydrogenase (quinone), mitochondrial (Plasmodium falciparum (isolate 3D7)) (Q08210 whole entry, looked up): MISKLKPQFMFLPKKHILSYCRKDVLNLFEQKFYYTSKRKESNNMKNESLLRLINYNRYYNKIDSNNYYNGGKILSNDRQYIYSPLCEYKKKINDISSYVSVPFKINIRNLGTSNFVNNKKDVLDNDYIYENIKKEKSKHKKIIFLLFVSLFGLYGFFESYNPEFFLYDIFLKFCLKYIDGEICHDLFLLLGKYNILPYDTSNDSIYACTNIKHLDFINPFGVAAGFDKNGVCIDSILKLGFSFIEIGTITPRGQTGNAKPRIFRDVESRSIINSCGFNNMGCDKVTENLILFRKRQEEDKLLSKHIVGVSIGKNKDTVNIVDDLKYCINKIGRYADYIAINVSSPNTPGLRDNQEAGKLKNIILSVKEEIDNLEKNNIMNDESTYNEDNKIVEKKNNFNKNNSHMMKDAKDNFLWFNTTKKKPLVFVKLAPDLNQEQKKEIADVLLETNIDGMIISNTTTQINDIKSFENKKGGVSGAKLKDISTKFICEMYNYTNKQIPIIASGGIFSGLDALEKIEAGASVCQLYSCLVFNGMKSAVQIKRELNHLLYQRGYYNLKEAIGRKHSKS

On to `COc1cccc(/C=C(\C#N)C(=O)Nc2c(C)n(C)n(-c3ccccc3)c2=O)c1`, for which the z-score in assay [1] was 2.14; in [2] it was 1.12; in assay [3] it was 1.01; in assay [4], -0.485; in assay [5] it was 0.101; in assay [6], 0.778. Further, the z-score is 0.159 (inactive) in assay [7]; 0.505 in assay [8]; -0.535 in assay [9]; -0.589 (inactive) in assay [10]; 0.665 in assay [11]; -1.81 (inactive) in [12]. The z-score is -1.82 (inactive) in assay [13]; 0.792 (inactive) in assay [15]; -0.6 (inactive) in assay [16]; 0.575 (inactive) in assay [17]; 1.15 (inactive) in assay [18]; 0.191 in assay [19]. For the same compound, the composite z-score in [14] was -1.14 (inactive); in assay [20], 0.0775.

For the compound `CN1C(=O)C2C=CC(C(O)c3ccc(F)cc3)N(NC(=O)OC(C)(C)C)C2C1=O` (stereo not given), the z-score in assay [1] was -0.834; in assay [2], -0.528; in assay [3] it was 0.0643; in assay [4], -2.82; in [5], -0.0542; in [6], -0.8. Further, the z-score was -0.517 (inactive) in assay [7]; 0.247 in assay [8]; 1.3 in assay [9]; -1.18 (inactive) in [10]; -1.37 in assay [11]; 1.18 (inactive) in [12]. Also, the z-score in [13] was -0.67 (inactive); in assay [15], 0.503 (inactive); in [16] it was 1.09 (inactive); in assay [17] it was -0.592 (inactive); in [18] it was -0.764 (inactive); in assay [19], -1.37. Besides, the composite z-score in assay [14] is 0.929 (inactive); in assay [20], 0.171.

As to `CN1C(=O)C2C=CC(C(O)c3cc(C(F)(F)F)cc(C(F)(F)F)c3)N(Nc3ccccc3)C2C1=O` (stereo not given), the z-score is -1.53 in assay [1]; -1.36 in assay [2]; -0.78 in [3]; -0.239 in assay [4]; -0.683 in assay [5]; -1.09 in assay [6]. For the same compound, the z-score was -0.551 (inactive) in assay [7]; -0.222 in [8]; 0.333 in [9]; 0.672 (inactive) in [10]; -0.0075 in [11]; -2.64 (inactive) in assay [12]. Besides, the z-score in assay [13] is -0.18 (inactive); in assay [15], 0.214 (inactive); in assay [16], -0.478 (inactive); in [17], -0.732 (inactive); in assay [18], -0.556 (inactive); in assay [19], 0.298. Moreover, the results for the composite z-score in assay [14] and in assay [20] were -0.274 (inactive) and 0.0641, respectively.

`CC(C)[Si]1(C(C)C)OCc2cc(-c3ccc(-c4ccc(Cl)c(Cl)c4)o3)nc(CCc3ccccc3)c21`: the z-score was 0.305 in assay [1]; 0.405 in assay [2]; 0.165 in [3]; -3.2 in assay [4]; -4.26 in [5]; -2.07 in [6]. The z-score was 0.945 (inactive) in [7]; -0.838 in [8]; -1.72 in assay [9]; 1.4 (inactive) in assay [10]; 0.822 in assay [11]; -3.49 (inactive) in assay [12]. Also, the z-score is -1.64 (inactive) in assay [13]; 0.149 (inactive) in assay [15]; -0.302 (inactive) in assay [16]; 1.46 (inactive) in assay [17]; 0.643 (inactive) in [18]; -0.0096 in assay [19]. For the same compound, the composite z-score in assay [14] is 0.393 (inactive); in assay [20], -0.185.

As to `CCOC(=O)C1=C[C@@H](c2ccccc2)N(S(=O)(=O)c2ccc(C)cc2)[C@H]1c1ccccc1`, the z-score is -0.834 in assay [1]; -0.926 in assay [2]; -0.813 in assay [3]; -1.14 in [4]; -1.16 in assay [5]; 1.62 in assay [6]. Further, the z-score is -2.52 (inactive) in assay [7]; -0.368 in assay [8]; -0.0131 in assay [9]; 0.537 (inactive) in [10]; -0.443 in assay [11]; 0.779 (inactive) in assay [12]. The z-score in assay [13] was -1.38 (inactive); in assay [15], 0.878 (inactive); in assay [16], 0.398 (inactive); in assay [17], -0.86 (inactive); in assay [18], -0.605 (inactive); in assay [19], -0.549. Moreover, the composite z-score in assay [14] is -0.629 (inactive); in assay [20], 0.125.

On to `Cc1cccc([C@H]2C[C@H]3C(I)=C[C@@H]2C(=O)[C@]32CO2)c1`, for which the z-score in assay [1] is -0.985; in assay [2], -0.176; in assay [3], -0.902; in [4], -3.19; in assay [5] it was -3.12; in [6], -1.45. Moreover, the z-score in [7] is 0.224 (inactive); in [8] it was -0.889; in assay [9], -0.753; in assay [10] it was -0.109 (inactive); in [11], 0.644; in assay [12], -10.5 (active). Besides, the z-score was -0.415 (inactive) in assay [13]; 0.531 (inactive) in [15]; -0.639 (inactive) in assay [16]; -0.545 (inactive) in assay [17]; -1.15 (inactive) in [18]; 0.305 in [19]. For the same compound, the composite z-score in assay [14] was 0.284 (inactive); in assay [20], 0.49.

On to `C=CCNC(=O)[C@@H]1[C@H]2C(=O)O[C@H](c3ccccc3)[C@H](c3ccccc3)N2[C@H](c2ccc(OCCO)cc2)[C@@]12C(=O)N(C(=O)OCCOC)c1ccc(C#CCCO)cc12`, for which the z-score in [1] was 2.85; in [2], 1.86; in [3], 1.22; in assay [4] it was 0.485; in assay [5] it was 0.927; in assay [6], -0.435. The z-score in [7] is 1.27 (inactive); in [8], -0.709; in [9], -1.07; in assay [10] it was -0.477 (inactive); in [11], 0.266; in [12] it was -0.153 (inactive). In addition, the z-score in assay [13] is 0.423 (inactive); in assay [15] it was 2.16 (inactive); in assay [16], 1.55 (inactive); in assay [17], 0.756 (inactive); in assay [18] it was 0.298 (inactive); in assay [19], 1.04. Also, the figures for the composite z-score in [14] and in [20] were -0.767 (inactive) and -0.0161, respectively.

Turning to `COCCOC(=O)N1C(=O)[C@@]2(c3cc(C#CCC(C(=O)OC)C(=O)OC)ccc31)[C@H](C(=O)NC[C@H](O)c1ccccc1)[C@H]1C(=O)O[C@H](c3ccccc3)[C@H](c3ccccc3)N1[C@@H]2c1ccc(O)cc1`, the z-score in [1] was 0.395; in assay [2] it was 0.408; in assay [3], 1.26; in [4], -0.99; in assay [5], -1.74; in assay [6], 0.126. The z-score in assay [7] is -0.489 (inactive); in assay [8], -0.39; in assay [9], -0.491; in [10] it was -0.227 (inactive); in assay [11] it was 0.442; in assay [12] it was 1.14 (inactive). Besides, the z-score was 0.73 (inactive) in [13]; 1.1 (inactive) in assay [15]; 1.24 (inactive) in assay [16]; 0.35 (inactive) in [17]; 0.644 (inactive) in assay [18]; -1.4 in assay [19]. The composite z-score was -2.68 (inactive) in [14] and -0.096 in [20].
